Source: the supplement of paper PMC7156485
± gives the standard deviation of the averaged measurements.

Key:
Details in all cases: concentration: 10 µM; 24 h
HCC1569 [1] = experiment: cell number relative to DMSO (% of DMSO); higher = more cells (less growth inhibition / toxicity)
In short: (§1)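 Using 384-well plates with 800 cells per well in RPMI plus 10% FBS, HCC1569 and TDF cells were exposed to compounds at 10 µM, in triplicate, for 24 h at 37 °C. Imaging of six fields per well at ×10 followed H1.0 and DAPI staining. The reported quantity, H1.0 nuclear intensity or cell number, is a median of replicates given as percent of the plate control, and HCC1569 values were smoothed for positional effects.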

TDF [2] = experiment: as above
In short: as §1

TDF [3] = experiment: H1.0 immunofluorescence intensity relative to DMSO (% of DMSO); higher = stronger H1.0 induction, active = 120 or more
In short: as §1

HCC1569 [4] = experiment: H1.0 immunofluorescence intensity relative to DMSO (% of DMSO); higher = stronger H1.0 induction, active = 140 or more
In short: as §1
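For H1.0 immunofluorescence intensity relative to DMSO in this document: TDF is a line of transformed human dermal fibroblasts of mesenchymal origin.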
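For cell number relative to DMSO in this document: TDF denotes transformed human dermal fibroblasts of mesenchymal origin.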

SMILES	cell number (HCC1569 [1])	cell number (TDF [2])	H1.0 immunofluorescence intensity (TDF [3])	H1.0 immunofluorescence intensity (HCC1569 [4])
CC(COc1ccc(C=Cc2ccccc2)cc1)[N+](C)(C)C.[I-] (stereo unspecified)	95.6	84.6	107 (inactive)	110 (inactive)
CCC(c1ccc(O)cc1)C(CC)c1ccc(O)cc1 (stereo unspecified) [Hexestrol]	100	102	94.1 (inactive)	119 (inactive)
[Cl-].[Li+] [Lithium Chloride]	101	109	92.2 (inactive)	88 (inactive)
O=c1[nH]c(=O)n([C@H]2C[C@H](O)[C@@H](CO)O2)cc1/C=C/Br [(E)-5-(2-Bromovinyl)-2'-deoxyuridine]	104	100	97.3 (inactive)	87.7 (inactive)
Cc1ccc([N+](=O)[O-])cc1S(=O)(=O)N(C)N=Cc1cnc2ccc(Br)cn12	52	11.6	111 (inactive)	104 (inactive)
CCCCCCCCCCCCCCCC(=O)OCC(O)C1OC(=O)C(O)=C1O (stereo unspecified) [Ascorbyl palmitate]	98.6	105	96.1 (inactive)	102 (inactive)
CN1CCc2cc(Cl)c(O)cc2C(c2ccccc2)C1.Cl (stereo unspecified)	103	104	88.5 (inactive)	94.6 (inactive)
CC(C)=CCCC(C)=CCOc1ccc2ccc(=O)oc2c1 [Auraptene]	105	103	103 (inactive)	97.1 (inactive)
O=c1c2ccccc2[nH]c(=S)n1CCN1CCC(=C(c2ccc(F)cc2)c2ccc(F)cc2)CC1 [Diacylglycerol Kinase Inhibitor II]	105 ± 1.1	93.8 ± 1.5	93.9 (inactive)	94.1 (inactive)
C=Cc1c(C)c2cc3[nH]c(cc4nc(cc5nc(cc1[nH]2)C(C)=C5CCC(=O)O)C(CCC(=O)O)=C4C)c(C)c3C=C [Protoporphyrin IX disodium]	103	86.7	100 (inactive)	100 (inactive)
CCN(CC)CCNC(=O)c1c(C)[nH]c(C=C2C(=O)Nc3ccc(F)cc32)c1C [Sunitinib]	92.1	58.7	106 (inactive)	173 (active)
C=C1CCC(O)CC1=CC=C1CCCC2(C)C1CCC2C(C)CCC(O)C(C)(C)O [24(R),25-Dihydroxyvitamin D3]	105	98.9	101 (inactive)	93.7 (inactive)
CC#CCOC(=O)c1c(C)nc2sc3c(c2c1N)CCC(O)C3 (stereo unspecified)	87.1	85.8	99.5 (inactive)	134 (inactive)
CN1C(CC(=O)c2ccccc2)CCCC1CC(O)c1ccccc1 (stereo unspecified) [Lobeline]	103	102	94.9 (inactive)	99.8 (inactive)
COc1cc(OC)c2cc(-c3ccncc3)cnc2c1.Cl.Cl [5,7-dimethoxy-3-(4-pyridinyl)quinoline dihydrochloride]	105	102	92.4 (inactive)	105 (inactive)
CCCCN(CCCC)CC(O)c1cc(Cl)cc2c1-c1ccc(Cl)cc1/C2=C/c1ccc(Cl)cc1 (stereo unspecified)	103	108	90.7 (inactive)	104 (inactive)
COc1cc2ncc(-c3ccccc3)nc2cc1OC	100	94.5	94 (inactive)	107 (inactive)
COc1ccc(-c2cc(=O)c3c(O)cc(O)cc3o2)cc1O [Diosmetine]	93.5	101	99.2 (inactive)	114 (inactive)
C[N+](C)(C)CCOC(=O)CCC(=O)OCC[N+](C)(C)C.O.O.[Cl-].[Cl-]	103	104	92.5 (inactive)	102 (inactive)
Clc1ccc(C(Cn2ccnc2)OCc2csc3c(Cl)cccc23)c(Cl)c1 (stereo unspecified) [Sertaconazole]	95	97.9	91.4 (inactive)	114 (inactive)
O=C1c2ccccc2-[n+]2ccc3c([nH]c4ccccc43)c21.[Cl-] [Fascaplysin, Synthetic]	49.8	6.76	182 (active)	60.9 (inactive)
CC12CCc3occc3C1CCC13CC(=O)C(CCC12)C3 (stereo unspecified) [16-Oxocafestol]	101	97.5	97.4 (inactive)	98.5 (inactive)

SMILES	cell number (HCC1569 [1])	cell number (TDF [2])	H1.0 immunofluorescence intensity (TDF [3])	H1.0 immunofluorescence intensity (HCC1569 [4])
Br.Br.N=C(N)SCCc1ccc(CCSC(=N)N)cc1 [1,4-PBIT dihydrobromide]	96.8	101	92 (inactive)	105 (inactive)
CC#CC(=O)Nc1cc2c(Nc3ccc(F)c(Cl)c3)ncnc2cn1 [EGFR/ErbB-2/ErbB-4 Inhibitor]	87.1	78.2	104 (inactive)	113 (inactive)
Nc1ccn(C2CCC(CO)O2)c(=O)n1 (stereo unspecified) ["2',3' - Dideoxycytidine"]	107	87.5	100 (inactive)	101 (inactive)
CCN(CCO)CCCC(C)Nc1ccnc2cc(Cl)ccc12.O=S(=O)(O)O (stereo unspecified)	99	91.2	102 (inactive)	95.7 (inactive)
Nc1ccc(-c2cccc3c(=O)cc(N4CCOCC4)oc23)cc1	78.1	99.3	82.5 (inactive)	156 (active)
COc1cc(CNC(=O)CCCCC=CC(C)C)ccc1O [Capsaicin]	99 ± 1.3	99.2 ± 2.3	93.8 (inactive)	95.8 (inactive)
CCC=CCC=CCC=CCC=CCCCCC(=O)O.[Na] [6(Z), 9(Z), 12(Z), 15(Z)-Octadecatetraenoic acid]	102	91.9	106 (inactive)	102 (inactive)
CC(=O)OCC=C(C)C=CC=C(C)C=CC1=C(C)CCCC1(C)C [Vitamin A acetate]	98.7	107	91.8 (inactive)	119 (inactive)
CCS(=O)(=O)CCn1c([N+](=O)[O-])cnc1C [Tinidazole]	107	104	102 (inactive)	105 (inactive)
COc1ccc(C=CC(=O)Nc2ccccc2C(=O)O)cc1OC [Tranilast]	99.2 ± 2.1	103 ± 4.7	92.9 (inactive)	102 (inactive)
CCCCC=CCCCCCCCC(=O)O [9(Z)-Tetradecenoic acid]	98.2	105	104 (inactive)	99.8 (inactive)
CC(C)Cc1ccc(C(C)C(=O)O)cc1 (stereo not drawn) [S(+)-Ibuprofen]	103	108	96 (inactive)	90.5 (inactive)
COc1cc(=O)n(C)c2c(OCC(O)C(C)(C)O)cccc12 (stereo unspecified) [Foliosidine]	103	112	93.5 (inactive)	93.7 (inactive)
CCOc1ccc2ccc(=O)oc2c1 [7-ethoxy-2H-chromen-2-one]	99.7	108	93.7 (inactive)	103 (inactive)
COc1cc2c(cc1O)CCC1C2CCC2(C)C(O)CCC12 (stereo unspecified) [2-methoxyestradiol]	54.3	11.5	156 (active)	156 (active)
O=c1cc(-c2ccc(O)c(O)c2)oc2cc(O)c(C3OC(CO)C(O)C(O)C3O)c(O)c12 (stereo unspecified) [Homoorientin]	101	96.2	100 (inactive)	90.4 (inactive)
C[C@@H](O)[C@H]1C(=O)N2C(C(=O)O)=C(SCCN=CN)C[C@H]12.O	101	104	99.9 (inactive)	93.3 (inactive)
Cl.OCC1NCC(O)C(O)C1O (stereo unspecified) [1-Deoxynojirimycin hydrochloride]	97.8	106	85.2 (inactive)	91.8 (inactive)
OCC1OC(n2cnc3c(NCCc4ccccc4)ncnc32)C(O)C1O (stereo unspecified) [N6-2-Phenylethyladenosine]	99.4	113	87.8 (inactive)	101 (inactive)
COc1cc2ccc(=O)oc2cc1O [Scopoletin]	101	113	101 (inactive)	88.9 (inactive)
CCCCCC=CCC=CCCCCCCCCC(=O)O [10(Z),13(Z)-Nonadecadienoic acid]	98.3	96.2	109 (inactive)	103 (inactive)
CCCN(CCc1ccccc1)C1CCc2c(O)cccc2C1 (stereo unspecified) [2-(N-Phenethyl-N-propyl)amino-5-hydroxytetralin]	105	96.6	89.4 (inactive)	106 (inactive)
